About 8,600 (12%) of roughly 69,000 compounds showed an effect of 50% or more. The sample holds strong results, similar compounds and a random draw of the others, so the mix is not that of the screen.
Tested on: Plasmodium berghei
Assay: Screen against P. berghei liver stage (PbLuc), transformed with Luciferase, at 10uM
Assay type: functional, HepG2
Details: tested at 10 uM

Row | SMILES | INHIBITION [%]
1 | Cc1cc(-n2nnc(C(=O)O)c2-c2ccncc2)ccc1F | 49.9
2 | O=C(NC1(c2cccc(F)c2)CCOCC1)c1cc[nH]n1 | 13.5
3 | O=C(c1cscn1)N1CC[C@@H]2[C@@H]1CCN2CC1CCOCC1 | -41
4 | CNc1cc(C)nc(C2CN(Cc3cncs3)CCO2)c1 (stereo not given) | 11.1
5 | CN(C)CC(Nc1nc(N)nc2c1CCNCC2)c1ccccc1 (stereo not given) | 72.7
6 | COc1ccccc1OCCCc1cncc(C(N)=O)c1 | 80.2
7 | CCNc1nc(-c2cccnc2)c(-c2ccnc(NCCO)n2)s1 | -80.5
8 | Cc1ccc(C(=O)NC2CCN(C)CC2)cc1N(C)S(C)(=O)=O | 34.2
9 | Cc1cc(C)c(C(=O)N2CCOC(c3cccs3)C2)c(=O)[nH]1 (stereo not given) | -18.6
10 | CCn1cnnc1C1CCN(C(=O)c2cc3c(s2)CCOC3)CC1 | -9.37
11 | O=c1[nH]nc(CCCN2CCOCC2)n1-c1ccc(F)cc1F | 39.4
12 | COc1cc(CNCCc2cnn(C)c2)cc(OC)c1OC | 31.55
13 | CN(c1ncc(S(N)(=O)=O)s1)C1CCc2ccccc2C1 (stereo not given) | 65.6
14 | Clc1ccccc1C1(c2ccnc(-c3ncccn3)n2)CCNCC1 | 33.5
15 | Cc1cc(NC(=O)c2ccc(C)c(F)c2)[nH]n1 | -30.8
16 | Cc1ccc(C(=O)N2CC[C@]3(C[C@@H](OCc4ccccn4)CO3)C2)nc1 | 35.7
17 | COCCN(Cc1cnn(C)c1)C(=O)C1COc2c(cccc2OC)C1 (stereo not given) | 22.3
18 | CC(=O)N1CCN([C@@H]2CC[C@@H](N(C)C(=O)C3CCCCC3)[C@H]2O)CC1 | 39.7
19 | CNc1cc(N2CCCC2CNCc2cccnc2C)ncn1 (stereo not given) | 21.5
20 | O=C(CCc1cccnc1)N1CCC2(CCN(CC3CCCC3)C2)C1 (stereo not given) | -7.2
21 | COc1ccc2c(OCC(=O)NC(C)(C)C)ccnc2c1 | 29.6
22 | CN1CCc2nnc(C3CCCN3S(=O)(=O)c3ccc(F)cc3)n2CC1 (stereo not given) | -9.08
23 | CN1CCCN(c2nc(C3CC3)ns2)CC1 | -31.5
24 | Cc1cc(F)c(S(=O)(=O)NCCCN2CCC(O)CC2)cc1F | -1.53
25 | COc1cccc(CCC2CCCN(C(=O)c3cnccn3)C2)c1 (stereo not given) | 81.1
26 | Cc1cccc(COC2COC3(CCN(S(C)(=O)=O)CC3)C2)n1 (stereo not given) | 44.2
27 | CC(NC(=O)c1cc2n(n1)CCCN(C(C)C)C2)c1cn2ccsc2n1 (stereo not given) | -59.5
28 | CCc1nc(CN(C(C)=O)C2CCN(CC3CCOCC3)C2)no1 (stereo not given) | 17.4

Row | SMILES | INHIBITION [%]
29 | CCc1nc(C(=O)N2CCCCC2)nn1-c1ccccc1Cl | 12.7
30 | Cc1cc(NCCc2cnccn2)nc(-c2ccccc2O)n1 | 17.5
31 | CN(C)C(=O)C1CCN(C2CCN(CC3CC3)CC2)CC1 | 37.5
32 | COc1cccc(-c2cc(C(=O)NCCCC(F)(F)F)[nH]n2)c1 | -16
33 | Cc1nccn1CC1CCCN(C(=O)c2cnn(C)c2)C1 (stereo not given) | 20.4
34 | COc1ccc(C(=O)N2CCN(C(=O)CCCc3cn[nH]c3)CC2)cc1 | 26.4
35 | CN([C@@H]1CCC[C@@H](n2ccnc2)[C@@H]1O)S(=O)(=O)c1cn(C)cn1 | 13.7
36 | CNc1nc(C(=O)N2C[C@@H]3CC[C@H]2CN(C2CCOCC2)C3)cs1 | 12.8
37 | COCCN1CCC(Nc2c(F)cc(C#N)cc2F)CC1 | -3.58
38 | Cn1ccnc1C(NCc1ccccc1)c1ccc(F)cc1 (stereo not given) | 32.9
39 | Cn1ncc2c(N[C@H]3CCCC[C@@H]3O)nc(C(C)(C)C)nc21 | 50.1
40 | CC(C)c1nnsc1CN1CCc2[nH]nc(-c3ccc(F)c(F)c3)c2C1 | 70.4
41 | O=C1CCCN1CCCNCc1cc(O)c2cccc(Cl)c2n1 | -13.4
42 | Cc1cc(C(F)(F)F)nn1CC(C)C(=O)NC(C)C (stereo not given) | 42.4
43 | CC(C)=CCCC1(C)CCC(=O)N(CCNc2nc(C)cc(=O)[nH]2)C1 (stereo not given) | 18.5
44 | CN1CC(=O)N(c2cnn(C)c2)CC12CCN(C(=O)c1ccsc1)C2 (stereo not given) | 51.7
45 | O=C(c1ccc(F)cc1)N1CCN2C[C@H](OCc3ccccn3)C[C@H]2C1 | -1.71
46 | COC(=O)c1c(Cl)c(C2CC2)nc2onc(C)c12 | 47.2
47 | O=C(c1ccnnc1)N1CCN(Cc2ccncc2)c2ncccc2C1 | 23.3
48 | CS(=O)(=O)Cc1ccc(CNC(=O)N2CCC(C(N)=O)C2)cc1 (stereo not given) | 2.97
49 | O=C(c1cccs1)N1CCC2(C1)c1ccccc1S(=O)(=O)N2CC1CC1 (stereo not given) | 51.2
50 | CC(C)c1cc(COCCC(=O)O)no1 | 44.1
51 | COCC(=O)N1CC(c2csc(NC(C)=O)n2)C1 | 2.71
52 | COc1cccc(CC(=O)N2CCCC2c2nc(C)c(C)c(O)n2)c1 (stereo not given) | 50.8
53 | c1cnc(N2CCC(c3n[nH]c4ncccc34)C2)nc1 (stereo not given) | 15.9
54 | O=C(CSc1nnc(N2CCNCC2)s1)Nc1ccccc1 | 59.2
55 | CN(C)C1CCCN(C(=O)NCc2ccccc2-n2cccn2)C1 (stereo not given) | 21.5

Reference: ChEMBL document CHEMBL4513216, “Probing the Open Global Health Chemical Diversity Library for Multistage-Active Starting Points for Next-Generation Antimalarials” (ACS Infect Dis, 2020)
